CYP2C9 act: CYP2C9 (human) activation; actives 1.4% (n = 96,000); AID 1024; P11712; recombinant CYP2C9, luciferin-H conversion, luminescence; active compounds read high; factor 1 = untreated enzyme, 0 = blocked; activation factor at 5 µM;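 active means activation factor of 2 or more for CYP2C9 at a 5 µM dose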;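 further: 0 = sulfaphenazole-blocked wells and 1 = vehicle-only wells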
sEH activator: activators of human soluble epoxide hydrolase; actives 0.04% (n = 91,000); P34913; purified human sEH enzymatic activity, activator screen; activation, % at 2 µM; in the data active means activation above about 37%
Target sequence (P34913 whole entry, looked up): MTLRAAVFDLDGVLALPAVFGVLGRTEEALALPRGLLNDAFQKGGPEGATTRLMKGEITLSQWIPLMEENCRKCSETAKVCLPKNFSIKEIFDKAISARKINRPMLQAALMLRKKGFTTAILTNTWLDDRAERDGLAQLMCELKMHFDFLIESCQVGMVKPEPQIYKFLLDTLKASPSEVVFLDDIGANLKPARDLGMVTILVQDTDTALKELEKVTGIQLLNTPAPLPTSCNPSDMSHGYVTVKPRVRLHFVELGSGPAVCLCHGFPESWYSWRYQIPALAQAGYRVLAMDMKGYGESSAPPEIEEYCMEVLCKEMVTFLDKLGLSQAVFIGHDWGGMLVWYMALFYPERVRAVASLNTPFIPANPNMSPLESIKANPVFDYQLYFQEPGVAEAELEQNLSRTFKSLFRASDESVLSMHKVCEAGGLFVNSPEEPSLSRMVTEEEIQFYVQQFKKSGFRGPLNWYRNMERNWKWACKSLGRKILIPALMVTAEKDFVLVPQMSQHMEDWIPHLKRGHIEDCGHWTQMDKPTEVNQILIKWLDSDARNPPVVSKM
sEH inh: soluble epoxide hydrolase (human) inhibition. P34913. recombinant human sEH enzymatic activity assay. inhibition, % at 2 µM. actives 0.34% (n = 91,000). AID 707; in the data active means inhibition above about 80%
CYP2C19 inh: human CYP2C19 inhibition. P33261. CYP2C19 Supersomes, luciferin-H EGE luminescence, 30 min. inhibition, % at 5 µM. actives 21% (n = 96,000);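 active means CYP2C19 inhibition above a set limit at 5 µM in the primary screen, cut at about 50% in these data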;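 further: plate controls were negative control wells for no effect and 2.5 mM tranylcypromine positive control for full effect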
CYP2C19 act: increases human CYP2C19 enzyme activity. AID 1025. 96,000 tested, under 10 active. activation factor at 5 µM. recombinant CYP2C19, luciferin-H EGE luminescence; active compounds read high; 0 = fully inhibited enzyme, 1 = untreated enzyme. P33261;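 active means activation factor of at least 2 at 5 µM in the primary screen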;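 further: 0 = wells with 2.5 mM tranylcypromine and 1 = vehicle-only wells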
CYP2C9 inhib: inhibitors of human CYP2C9; inhibition, % at 5 µM; actives 20% (n = 96,000); CYP2C9 Supersomes, luciferin-H conversion, luminescence; P11712;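 active means blocking of liver enzyme CYP2C9 beyond about 50% at 5 µM, limit read from the data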
* hit, by the source's call; x = not tested or not shown. Rows were chosen to be rich in hits. Some 27% of all compounds tested hit in one or more screens of this group.

SMILES	CYP2C9 act	sEH activator	sEH inh	CYP2C19 inh	CYP2C19 act	CYP2C9 inhib
CN(CC(=O)N1CCc2ccccc21)S(=O)(=O)c1ccc(Cl)cc1	2.7*	-21	23	60*	0.4	-167
CCOc1ccccc1NC(=O)c1ccc2nccnc2c1	2.1*	x	x	2	1	-114
O=C(CN(C(=O)CSc1nnc(COc2ccccc2)o1)c1ccc(F)cc1)NC1CCCCC1	0.7	-28	28	10	0.9	30
O=C(CCS(=O)(=O)c1cccc2nsnc12)NC1CCCCC1	1.2	-8	5	25	0.8	-18
Cc1ccccc1N(C(=O)Cn1nnc2ccccc21)C(C(=O)NCc1ccco1)c1ccncc1 (stereo not given)	0.8	x	x	28	0.7	23
Cc1ccc(OCCSc2nnc(-c3ccncc3)n2C)cc1	0.6	8	-6	93*	0.1	43
Cc1cccc(OCC(=O)Nc2nonc2NC(=O)COc2cccc(C)c2)c1	x	0	-2	x	x	x
COc1ccc(N(C(=O)Nc2ccc(Cl)cc2)C2=NCCC2)cc1	0.5	6	-8	10	0.9	54*
Cc1ccc(N2CCN(C(=O)CNS(=O)(=O)c3ccc(Br)s3)CC2C)cc1 (stereo not given)	0.6	-4	6	52*	0.5	38
O=C(COc1ccc(S(=O)(=O)N2CCOCC2)cc1)Nc1ccc2c(c1)OCCO2	0.8	5	-11	-1	1	24
c1ccc2c(c1)CCN(c1ncnc3c1[nH]c1ccccc13)C2	0.1	x	x	95*	0	95*
C=CCNC(=O)c1sc(=S)n(-c2ccc(C(=O)OCC)cc2)c1N	0.4	x	x	16	0.8	56*
COc1ccccc1CNC(=O)C1CC(c2ccc([N+](=O)[O-])cc2)=NO1 (stereo not given)	1.2	-15	15	32	0.7	-25
COc1ccc(C(=O)Nc2cc(C(=O)c3ccccc3)c(C)oc2=O)cc1	0.9	-9	8	0	1	14
CC(C)CC(=O)Nc1ccc(C(=O)NNC(=O)C(c2ccccc2)c2ccccc2)cc1	0.7	-1	3	18	0.8	29
CCOC(=O)CC1C(=O)NCCN1S(=O)(=O)c1cc(Cl)c(Cl)cc1Cl (stereo not given)	1.2	2	-2	62*	0.4	-21
COCCn1c(SCC(=O)N2CCCCC2)nc2ccccc2c1=O	0.8	x	x	23	0.8	22
Cc1ccc(CNC(=O)C2(NC(=O)Nc3ccc(C)cc3)CCCCC2)cc1	0.5	-3	4	46	0.5	54*
O=C(NCC1(c2ccccc2)CCOCC1)c1ccc(Br)o1	0.6	12	-13	72*	0.3	38
O=C(CN(c1ccccc1)S(=O)(=O)c1ccccc1[N+](=O)[O-])NN=C1CCCCCCC1	0.6	-11	13	64*	0.4	35
O=C(O)c1cccnc1SC1CC(=O)N(Cc2ccccc2)C1=O (stereo not given)	1	-5	9	-13	1.1	4
CCOC(=O)c1ccc(NC(=O)CN(c2ccc(C)cc2)S(=O)(=O)c2c(C)nn(C)c2C)cc1	0.8	18	-19	26	0.7	22
CCOC(=O)C1CSc2[nH]c(=O)sc2C1c1ccccc1 (stereo not given)	0.4	-1	3	81*	0.2	62*
COc1ccc(C)cc1NC(=O)CN1CCN(S(=O)(=O)c2ccc(Br)cc2)CC1	0.8	10	-13	-12	1.1	19
O=C(NC1CCCC1)C(c1ccsc1)N(Cc1ccco1)C(=O)Cc1cccs1 (stereo not given)	0.9	-4	4	28	0.7	9
SMILES	CYP2C9 act	sEH activator	sEH inh	CYP2C19 inh	CYP2C19 act	CYP2C9 inhib
CCSc1ncc(/C=N/Nc2ccccc2)n1C	0.5	10	-8	44	0.6	52*
CCc1nnc(NC(=O)CN2CCN(c3ccccc3OC)CC2)s1	1.1	x	x	-2	1	-14
Cc1nc(C)c(-c2csc(NCc3ccco3)n2)s1	2.7*	1	-1	69*	0.3	-169
C=CCc1cccc2cc(C(=O)NC(C)(C)C)c(=O)oc12	0.4	3	2	65*	0.4	55*
COCC(=O)Nc1nnc(SCC(=O)NCc2cccs2)s1	1.1	4	-2	6	0.9	-5
CCCNC(=O)N1CCN(c2nc(C(C)C)c3c(c2C#N)CC(C)(C)OC3)CC1	0.2	9	-12	87*	0.1	80*
O=C1C(=O)N(CCCn2ccnc2)C(c2cccnc2)/C1=C(/O)c1ccc(F)cc1 (stereo not given)	0.1	x	x	-2	1	89*
COc1cc(C(=O)Nc2ccc3c(c2)OCCO3)ccc1OC(C)C	0.9	8	-8	55*	0.4	10
Cc1c(C(=O)N2CCN(c3ccccc3)CC2)sc2ncnc(N3CCC(C)CC3)c12	0.5	3	0	61*	0.4	49
O=C(O)C1C2CCC(O2)C1C(=O)Nc1cnn(Cc2ccccc2)c1 (stereo not given)	0.8	10	-9	83*	0.2	20
CCOC(=O)COc1cc2c3c(c(=O)oc2cc1C)CCCC3	0.4	1	2	25	0.8	60*
O=C(CN1CCCCC1)Nc1cccc([N+](=O)[O-])c1	1	2	-1	-3	1	-4
CC(=O)Nc1cc(-c2nn(CC(=O)N3CCCCC3)c(=O)c3ccccc23)ccc1N1CCOCC1	0.9	-3	5	-3	1	12
O=C(CCC1CCCC1)Nc1ccc(Br)cn1	0.7	-20	23	28	0.7	27
CC1(C)CN(c2ccccc2)N(Cc2ccc(F)cc2)C1=O	0.9	1	1	60*	0.4	13
COc1ccc(CC(NC(C)=O)C(=O)N2CCN(C(=O)Nc3ccc(Cl)cc3)CC2)cc1OC (stereo not given)	0.7	-48	47	16	0.8	30
CC(C)Cn1c(SCC(=O)NC(=O)NC2CCCC2)nc2ccccc21	0.6	-10	10	42	0.6	43
O=C(CSc1nnc(-c2ccc(O)cc2)o1)N1CCOCC1	2.5*	x	x	-5	1	-148
FC(F)(F)c1cccc(-c2ccc(-c3csnn3)o2)c1	0.8	x	x	56*	0.4	23
CCOc1ccc(C2=CS/C(=C(\C#N)c3nnc4n3CCCCC4)N2CC)cc1	0.8	-10	13	54*	0.5	18
Cn1c(=O)[nH]c(=O)c2c1nc(CN1CCN(c3cccc(Cl)c3)CC1)n2Cc1ccccc1Cl	0.3	x	x	2	1	73*
COc1cc(CNc2ccc3[nH]c(=O)[nH]c3c2)cc(Cl)c1OCC(=O)NC(C)(C)C	0.3	-9	8	81*	0.2	71*

Compound activity deposited in PubChem by several laboratories.
